# Data reported in publication PMC7862700, “An all-to-all approach to the identification of sequence-specific readers for epigenetic DNA modifications on cytosine”.
# Assays:
# Assay in all cases: DAPPL (digital affinity profiling via proximity ligation, sequencing); 10 mM Tris-HCl pH 7.5, 50 mM NaCl, 1 mM DTT, 4% glycerol, room temperature, 30 min; GST-TFs on glutathione beads, 16-mer random dsDNA library, 0.1% formaldehyde crosslink after washing; high values mean tight binding
# Settings in all cases: protein: recombinant; tags: N-terminal GST; dsDNA, one strand shown
# FLI1 = target: T1, FLI1 (Homo sapiens, UniProt Q01543 1-452)
# T1 sequence: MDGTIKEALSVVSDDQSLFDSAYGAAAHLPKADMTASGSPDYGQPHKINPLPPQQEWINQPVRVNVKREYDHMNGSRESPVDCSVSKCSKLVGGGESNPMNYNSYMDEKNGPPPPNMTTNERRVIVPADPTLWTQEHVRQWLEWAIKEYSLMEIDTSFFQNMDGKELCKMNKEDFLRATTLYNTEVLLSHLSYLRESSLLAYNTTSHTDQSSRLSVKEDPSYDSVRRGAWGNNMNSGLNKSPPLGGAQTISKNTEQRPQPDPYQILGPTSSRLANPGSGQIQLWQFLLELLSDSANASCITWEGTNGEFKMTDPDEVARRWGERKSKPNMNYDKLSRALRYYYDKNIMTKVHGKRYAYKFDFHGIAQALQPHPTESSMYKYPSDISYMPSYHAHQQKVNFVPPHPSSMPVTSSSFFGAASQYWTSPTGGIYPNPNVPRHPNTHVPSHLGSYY
# Method in brief: (§1)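 After expression in yeast as GST fusions, human transcription factors were bound to glutathione beads, DNA-barcoded and mixed with a tag-only sample. The pools were incubated with 200 nmole of a 16-mer random double-stranded DNA library in Tris/NaCl/DTT/glycerol buffer (30 min, room temperature), washed and crosslinked with 0.1% formaldehyde. Proximity ligation with BsaI/T4 ligase ran for 1 h at 37 °C, before PCR amplification and sequencing on an Illumina NextSeq500. Binding signal is a hexamer's read frequency for a factor divided by its frequency for the tag-only sample.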
# ELK1 = target: T2, ELK1 (Homo sapiens, UniProt P19419 1-428)
# T2 sequence: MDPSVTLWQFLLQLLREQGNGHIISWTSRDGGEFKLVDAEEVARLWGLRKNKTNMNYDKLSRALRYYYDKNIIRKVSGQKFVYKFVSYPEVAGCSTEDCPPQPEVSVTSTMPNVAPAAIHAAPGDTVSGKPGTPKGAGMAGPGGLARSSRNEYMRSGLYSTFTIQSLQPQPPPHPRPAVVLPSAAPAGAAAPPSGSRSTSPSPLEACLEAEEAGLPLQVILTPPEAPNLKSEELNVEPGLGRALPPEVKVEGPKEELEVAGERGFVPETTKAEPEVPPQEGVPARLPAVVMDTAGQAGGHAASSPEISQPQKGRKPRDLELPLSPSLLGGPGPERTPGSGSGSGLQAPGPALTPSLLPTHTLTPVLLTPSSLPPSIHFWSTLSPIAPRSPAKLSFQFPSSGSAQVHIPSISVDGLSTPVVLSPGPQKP
# Method in brief: as §1
# GABPA = target: T3, GABPA (Homo sapiens, UniProt Q06546 1-454)
# T3 sequence: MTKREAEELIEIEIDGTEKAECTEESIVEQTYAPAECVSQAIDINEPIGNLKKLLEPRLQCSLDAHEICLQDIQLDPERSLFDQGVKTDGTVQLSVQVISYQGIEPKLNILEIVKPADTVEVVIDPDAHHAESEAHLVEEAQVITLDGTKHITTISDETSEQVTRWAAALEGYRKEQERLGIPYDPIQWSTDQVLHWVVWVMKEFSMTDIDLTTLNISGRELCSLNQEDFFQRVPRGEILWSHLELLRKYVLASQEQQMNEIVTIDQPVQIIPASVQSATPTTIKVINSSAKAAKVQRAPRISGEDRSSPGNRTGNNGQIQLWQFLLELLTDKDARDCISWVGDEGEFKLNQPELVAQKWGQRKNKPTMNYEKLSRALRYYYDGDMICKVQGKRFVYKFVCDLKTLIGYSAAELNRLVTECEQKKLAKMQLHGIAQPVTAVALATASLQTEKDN
# Method in brief: as §1
# ERG = target: T4, ERG (Homo sapiens, UniProt P11308 1-479)
# T4 sequence: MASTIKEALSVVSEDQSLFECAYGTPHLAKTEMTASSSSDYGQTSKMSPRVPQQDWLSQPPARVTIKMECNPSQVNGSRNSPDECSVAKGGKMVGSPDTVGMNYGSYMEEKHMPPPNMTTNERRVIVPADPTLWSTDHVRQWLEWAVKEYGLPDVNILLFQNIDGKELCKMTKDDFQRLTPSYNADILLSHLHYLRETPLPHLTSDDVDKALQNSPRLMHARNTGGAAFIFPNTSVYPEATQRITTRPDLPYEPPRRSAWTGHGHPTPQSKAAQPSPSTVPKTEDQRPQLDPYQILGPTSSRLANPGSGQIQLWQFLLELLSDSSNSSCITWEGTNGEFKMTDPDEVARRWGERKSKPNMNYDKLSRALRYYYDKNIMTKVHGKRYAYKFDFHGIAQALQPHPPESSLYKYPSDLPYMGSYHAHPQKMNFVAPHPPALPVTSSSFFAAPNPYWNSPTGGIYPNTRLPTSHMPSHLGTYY
# Method in brief: as §1
# ELF1 = ELF1 (Homo sapiens, UniProt P32519 1-619)
# Sequence of ELF1 (P32519 whole entry): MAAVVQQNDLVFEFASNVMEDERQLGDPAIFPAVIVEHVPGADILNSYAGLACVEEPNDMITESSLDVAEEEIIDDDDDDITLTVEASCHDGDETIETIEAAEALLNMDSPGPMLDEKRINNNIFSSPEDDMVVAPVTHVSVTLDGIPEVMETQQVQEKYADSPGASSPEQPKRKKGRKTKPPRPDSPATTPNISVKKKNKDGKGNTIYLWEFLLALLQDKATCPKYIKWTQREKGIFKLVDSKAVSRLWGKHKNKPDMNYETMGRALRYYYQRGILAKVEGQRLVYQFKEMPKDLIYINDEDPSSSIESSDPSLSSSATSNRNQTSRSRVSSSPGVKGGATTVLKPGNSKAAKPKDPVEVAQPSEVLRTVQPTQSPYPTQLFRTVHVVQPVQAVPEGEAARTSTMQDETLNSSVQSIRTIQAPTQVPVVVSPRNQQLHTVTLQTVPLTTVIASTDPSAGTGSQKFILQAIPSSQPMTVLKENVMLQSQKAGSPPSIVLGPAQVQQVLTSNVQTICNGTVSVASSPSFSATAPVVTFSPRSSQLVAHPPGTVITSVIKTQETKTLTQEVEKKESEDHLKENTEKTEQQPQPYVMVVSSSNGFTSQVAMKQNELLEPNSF
# Method in brief: as §1
# EHF = target: T5, EHF (Homo sapiens, UniProt Q9NZC4 1-300)
# T5 sequence: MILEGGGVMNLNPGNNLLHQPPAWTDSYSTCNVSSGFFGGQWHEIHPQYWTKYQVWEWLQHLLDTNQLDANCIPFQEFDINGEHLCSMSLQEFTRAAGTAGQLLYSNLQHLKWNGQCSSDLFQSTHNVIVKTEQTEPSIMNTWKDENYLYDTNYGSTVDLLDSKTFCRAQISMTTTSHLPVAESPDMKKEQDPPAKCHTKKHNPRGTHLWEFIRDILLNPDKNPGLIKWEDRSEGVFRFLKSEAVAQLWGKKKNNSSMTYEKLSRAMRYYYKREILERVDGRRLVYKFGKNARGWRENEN
# Method in brief: as §1
# SPI1 = SPI1 (Homo sapiens, UniProt P17947 1-270)
# Method in brief: as §1
# SPIB = SPIB (Homo sapiens, UniProt Q01892 1-262)
# Sequence of SPIB (Q01892 whole entry): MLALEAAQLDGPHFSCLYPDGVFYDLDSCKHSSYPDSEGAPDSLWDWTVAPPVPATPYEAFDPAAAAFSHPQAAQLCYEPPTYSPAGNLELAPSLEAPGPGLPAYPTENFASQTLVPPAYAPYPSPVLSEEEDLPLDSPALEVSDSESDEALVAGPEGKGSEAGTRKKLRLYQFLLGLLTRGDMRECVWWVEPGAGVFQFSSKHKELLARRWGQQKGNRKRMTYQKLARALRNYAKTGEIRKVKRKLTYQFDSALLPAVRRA
# Method in brief: as §1
# ELK3 = target: T6, ELK3 (Homo sapiens, UniProt P41970 1-407)
# T6 sequence: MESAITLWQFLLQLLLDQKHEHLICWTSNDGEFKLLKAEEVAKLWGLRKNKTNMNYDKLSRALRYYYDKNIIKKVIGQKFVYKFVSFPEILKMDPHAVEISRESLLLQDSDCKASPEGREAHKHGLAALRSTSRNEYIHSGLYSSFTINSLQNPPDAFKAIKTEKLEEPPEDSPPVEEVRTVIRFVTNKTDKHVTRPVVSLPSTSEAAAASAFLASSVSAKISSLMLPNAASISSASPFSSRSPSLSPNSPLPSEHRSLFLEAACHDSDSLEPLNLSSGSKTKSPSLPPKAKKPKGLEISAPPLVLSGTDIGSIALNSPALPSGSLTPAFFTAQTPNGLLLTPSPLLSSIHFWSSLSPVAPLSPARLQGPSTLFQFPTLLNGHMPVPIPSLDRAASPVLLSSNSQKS
# Method in brief: as §1
sequence,measurement,setting,value
TTTATT,binding signal,FLI1,"1.36 fold enrichment (6-mer frequency, TF over GST control)"
same,binding signal,ELK1,"1.25 fold enrichment (6-mer frequency, TF over GST control)"
same,binding signal,GABPA,"1.24 fold enrichment (6-mer frequency, TF over GST control)"
same,binding signal,ERG,"1.26 fold enrichment (6-mer frequency, TF over GST control)"
same,binding signal,ELF1,"1.19 fold enrichment (6-mer frequency, TF over GST control)"
same,binding signal,EHF,"1.31 fold enrichment (6-mer frequency, TF over GST control)"
same,binding signal,SPI1,"1.25 fold enrichment (6-mer frequency, TF over GST control)"
same,binding signal,SPIB,"1.32 fold enrichment (6-mer frequency, TF over GST control)"
same,binding signal,ELK3,"1.31 fold enrichment (6-mer frequency, TF over GST control)"
